Bioassay records deposited in PubChem BioAssay by National Center for Advancing Translational Sciences (NCATS).
Only some compounds are listed: those with a hit (about 3.6% of all), similar ones and a draw of the others.
D1 ag = agonists of human D1 dopamine receptor; HEK293 T-REx D1 cells, calcium flux, agonist mode; activation, % at 2 µM; AID 504660; 360,000 tested, 1% active; P21728
Target sequence (P21728 whole entry, looked up): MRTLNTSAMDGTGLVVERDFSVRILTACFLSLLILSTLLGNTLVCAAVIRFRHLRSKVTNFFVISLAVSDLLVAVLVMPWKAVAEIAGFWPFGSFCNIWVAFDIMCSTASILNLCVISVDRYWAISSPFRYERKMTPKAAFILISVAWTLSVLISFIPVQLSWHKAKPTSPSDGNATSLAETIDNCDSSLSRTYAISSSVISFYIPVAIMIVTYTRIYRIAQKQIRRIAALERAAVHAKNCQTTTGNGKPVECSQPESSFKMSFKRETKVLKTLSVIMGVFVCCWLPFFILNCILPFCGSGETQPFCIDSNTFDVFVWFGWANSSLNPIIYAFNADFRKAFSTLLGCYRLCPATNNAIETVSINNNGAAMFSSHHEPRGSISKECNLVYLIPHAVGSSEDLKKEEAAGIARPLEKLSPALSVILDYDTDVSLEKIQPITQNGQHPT
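Inducible HEK293 T-REx D1 cells, force-coupled to calcium signalling, were plated at 4000 cells/well with tetracycline and held overnight at 30 C. After no-wash calcium dye loading, compound-evoked calcium rise over 180 s flagged agonists.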
D1 PAM = enhances dopamine response at the human D1 receptor; P21728; 360,000 tested, 0.036% active; HEK293 TREx D1 cells, calcium flux, dopamine EC20 potentiation; potentiation, % at 10 µM; in the data active means potentiation above about 30%
TRHR PAM = allosterically enhances the human TRH receptor | enhancement, % at 2 µM | 360,000 tested, 0.66% active | AID 493056 | P34981 | TRHR cells, fluo-8 calcium fluorescence, EC20 TRH enhancement; in the data active means enhancement above about 30%
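Enhancer read-out: after compound pinning and an initial kinetic agonist-mode read, an EC20 of TRH (10 nM final) was injected and fluo-8 calcium signal (Ex 480/Em 530) followed at 1 s/cycle for 100 cycles in TRHR-expressing cells.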
D1 antagonist = human D1 dopamine receptor antagonism. HEK293 TREx D1 cells, calcium flux, dopamine EC80; hits give low values. activity change, negative = inhibition, % at 10 µM. AID 504652. 360,000 tested, 3.2% active; in the data active means activity change below about -30%
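Calcium flux readout: force-coupled, inducible Hek293 Trex D1 line, cells induced overnight at 30 C with tetracycline, dye-loaded 30–90 min at RT. Antagonism scored against EC80 dopamine challenge given 180 s after compound.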
TRHR ag = agonists of human TRH receptor; P34981; TRHR cells, calcium flux fluo-8, FDSS agonist mode; activation, % at 2 µM; 360,000 tested, 0.18% active
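TRHR-expressing cells loaded with fluo-8 calcium dye; 23 nL library compound pin-transferred, kinetic FDSS fluorescence (Ex 480/Em 530) recorded about 180 s for agonist-induced calcium release, before a 10 nM TRH EC20 addition for potentiator mode.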
LDHA inh = inhibitors of human lactate dehydrogenase A | P00338 | purified LDHA, NADH/diaphorase-resazurin fluorescence; hits give low values | activity change, % (values are at about 110 or 230 µM) | 480,000 tested, 0.15% active | AID 1347041; in the data active means activity change below about -30%
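Remaining NADH was detected by diaphorase (0.133 mg/mL) converting 37 µM resazurin to fluorescent resorufin, read at 0 and 20 minutes. The preceding 5-minute room-temperature reaction used 2 nM LDHA, 0.2 mM sodium pyruvate and 0.06 mM NADH at pH 7.4.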
Hits are given with their value; . = inactive; ? = inconclusive; / = no result shown; ! = not active in a repeat. Unless noted, no stated cut-off is given here; in the data, active means activation above about 30%; inactive means the rest.

SMILES	D1 ag	D1 PAM	TRHR PAM	D1 antagonist	TRHR ag	LDHA inh
COc1cccc(CNC(=O)[C@H](Cc2ccccc2)NC(=O)N2CCn3c2nc2ccccc23)c1	/	/	/	/	/	.
O=S(=O)(NCC(c1ccco1)N1CCCCC1)c1cccc(C(F)(F)F)c1 (stereo not given)	.	.	.	.	.	.
CC(C)CNCC(=O)N1c2ccccc2Sc2ccccc21	/	/	/	/	/	.
O=[N+]([O-])c1ccc(-n2ccnc2)cc1	.	.	.	-38.3	.	.
COC(=O)c1cc2c3ccccc3n(C)c2s1	/	/	/	/	/	.
CCN(C(=O)C1CCN(S(=O)(=O)c2ccc3c(c2)oc(=O)n3C)CC1)c1cccc(C)c1	.	/	.	-39.1	.	.
CC(C)(C)OC(=O)NCCc1nnc(SCc2ccccc2Cl)o1	.	.	.	-30	.	.
CS(=O)(=O)Nc1ccccc1C(=O)Nc1cccc(Cl)c1	37.9	.	.	-33.1	.	.
Cc1cc(NC(=O)NCC(c2cccs2)N2CCOCC2)n(C)n1 (stereo not given)	/	/	/	/	/	.
Cc1cc(C)n(-c2ccc(C(=O)Nc3ccc(S(=O)(=O)NCc4ccco4)cc3)cc2)n1	.	.	.	-41	.	.
CS(=O)(=O)N1CCCC(C(=O)Nc2ccccc2)C1 (stereo not given)	.	.	32	.	.	.
O=C(N/N=C/c1ccc(OC(=O)c2ccc([N+](=O)[O-])cc2)cc1)c1cccnc1	.	.	.	.	.	.
N#CC(c1cccc(Cl)c1)c1ncc(C(F)(F)F)cc1Cl (stereo not given)	.	.	.	.	.	.
Cc1cc2c(cc1S(=O)(=O)N(C)CC(=O)N1CCCCC1)OC(C)C(=O)N2 (stereo not given)	/	/	/	/	/	.
CNC(=S)NNC(=O)c1ccc(C)cc1Cl	/	/	/	/	/	.
C=CCn1c(N)c(C(=O)Nc2ccccc2)c2nc3ccccc3nc21	.	.	.	-36	.	.
CCOC(=O)c1c(C(C)(C)C)oc2ccc(O)cc12	88	.	.	.	.	.
Cc1ccc(NS(=O)(=O)c2ccc(-c3cnc(C4CC4)o3)cc2)cc1	.	.	.	.	.	.
CCOC(=O)N1CCC(NC(=O)C2CCN(Cc3nc(-c4ccccc4)no3)CC2)CC1	/	/	/	/	/	.
Cc1[nH]c2ccccc2c1C(=O)CSC(=S)N(C)C1CCCCC1	.	.	.	.	.	.
Cc1ccc(C(=O)c2sc(Nc3cccc(Cl)c3C)nc2N)cc1	/	/	/	/	/	.
CC(C)(C)c1ccc(OCCCCCCN2CCNCC2)cc1	/	/	/	/	/	.
Cc1cc(C)c(NC(=O)COC(=O)Cn2nc(-c3ccccc3)oc2=O)c(C)c1	/	/	/	/	/	.
O=C(NCCCN1CCN(c2ccc(F)cc2)CC1)c1ccc2nc(CCc3ccccc3)oc2c1	.	.	.	.	.	.
C#CCN(C)Cc1ccccc1	.	.	.	.	.	.
SMILES	D1 ag	D1 PAM	TRHR PAM	D1 antagonist	TRHR ag	LDHA inh
Cc1ccnc(SCC(=O)N2CCc3ccccc3C2)n1	.	.	.	.	.	.
Cc1ccccc1-n1nnnc1SC(C)C(=O)Nc1ccc(N2CCN(C)CC2)cc1 (stereo not given)	.	.	.	-68	.	.
COc1ccc2c(c1)OCCN(c1ccc(NC(=O)c3ccc(F)cc3)cc1C(=O)O)C2	/	/	/	/	/	.
Cc1ccc(NC(=O)C2(c3ccc([N+](=O)[O-])cc3)CCCC2)cc1	.	.	33.3	.	.	.
CCn1nc(C)c(CNC(=O)c2cc(COc3ccccc3SC)on2)c1C	.	.	.	-48.8	.	.
COc1ccc(C(=O)OCCOc2ccc(C#N)cc2)cc1F	/	/	/	/	/	.
CN1CCOCCOc2ccccc2OCCOCC1	/	/	/	/	/	.
Cc1cccc(/C=C(/C#N)c2nc(-c3ccncc3)cs2)c1	/	/	/	/	/	.
CC1Cc2cc(S(=O)(=O)NCc3ccc(N(C)C)cc3)ccc2N1C(=O)C1CCC1 (stereo not given)	.	.	45	.	.	.
CCSC1=N/C(=C/c2ccsc2)C(=O)N1c1ccccc1	.	.	.	-72.0	.	.
COCCCn1c(C)cc(C(=O)Cn2nc(C(=O)O)c3ccccc3c2=O)c1C	/	/	/	/	/	.
COc1cc(OC)cc(C(=O)Nc2ccc3oc(-c4ccc(OC)c(Cl)c4)nc3c2)c1	/	/	/	/	/	.
CS(=O)(=O)c1oc(-c2ccc(F)cc2)nc1S(=O)(=O)c1ccc(Cl)cc1	.	.	48.7	.	.	.
Cc1occc1C(=O)OCC(=O)c1sc2ccccc2c1C	/	/	/	/	/	.
Cc1ccc(NC(=O)Cn2c(CCC(=O)O)ccc2-c2cccs2)cc1Cl	.	.	.	-68.9	.	.
Cc1ccccc1-c1nc(S(=O)(=O)c2ccc(F)cc2)c(N(C)C)o1	/	/	/	/	/	.
Cn1nc(C(=O)NC(Cc2ccccc2)c2ccccc2)c2ccccc2c1=O (stereo not given)	/	/	/	/	/	.
OC(CNCc1cccs1)c1ccccc1 (stereo not given)	.	.	.	-41	.	.
COC(=O)c1c(C)oc2ccc(N(C(=O)c3ccncc3)S(=O)(=O)c3ccc(OC)cc3)cc12	.	.	.	-48	.	.
CCOc1ccc(NC(=O)c2cc3cc(Br)ccc3oc2=O)cc1	/	/	/	/	/	.
COc1ccc(NC(=O)CSc2ccc3c(c2)OCCO3)cc1OC	.	.	.	.	.	.
COCCn1c(=O)[nH]c2cc(C(=O)NCCCN3CCN(c4ccc(F)cc4)CC3)ccc2c1=O	.	.	.	-39.3	.	.
C/C(=N\NC(=O)C1CC1c1ccccc1)c1cccc([N+](=O)[O-])c1 (stereo not given)	.	.	.	.	.	.
COc1ccccc1-c1ccc(SCc2ccccc2F)nn1	.	.	.	-40	.	.
CC(=O)N1CCN(c2ccccc2NC(=O)c2ccc(-c3ccccc3)cc2)CC1	/	/	/	/	/	.
SMILES	D1 ag	D1 PAM	TRHR PAM	D1 antagonist	TRHR ag	LDHA inh
O=C(CCNC(=O)Cn1ccc2ccccc2c1=O)NCCCN1CCN(c2ccc(F)cc2)CC1	.	.	.	-51	.	.
O=C1/C(=C\c2cc([N+](=O)[O-])ccc2O)SC(=S)N1Cc1ccc(Cl)cc1	197	.	.	.	120	.
CCN(CC(=O)Nc1ccc2c(c1)OCCO2)CC(=O)Nc1ccccc1C(F)(F)F	/	/	/	/	/	-46
COc1ccc(CC(=O)Oc2ccccc2Br)c(OC)c1	/	/	/	/	/	.
O=C(Nc1cccnc1)c1ccc(Oc2ccccc2)cc1	.	.	34.3	.	.	.
Cc1cccc(C)c1NC(=O)/C(C#N)=C/c1ccsc1	.	.	.	-35	.	.
CCN(CC)c1nc2ccccc2c(N)c1-c1ccccc1	.	.	.	-33	.	?
CNc1nc(Nc2ccc(C(C)=O)cc2)nc(OC(C(F)(F)F)C(F)(F)F)n1	.	.	.	-31	.	.
CCOCCCN(Cc1ccco1)S(=O)(=O)c1csc(C(N)=O)c1	.	.	.	-49.9	.	.
O=C(NCc1cccs1)C1CCN(C(=O)NCc2ccccc2)CC1	.	.	.	-84.4	.	.
